Molecules are shown by their SMILES. Inconclusive results are not listed. A number with no mark means an inactive call. The source made the active and inactive calls. Unless noted, calls come from the whole dose curve; as a rule, active = well fitted curve in the direction sought with a large enough effect in the repeat runs; inconclusive = weak or mixed curves; inactive = no such curve, though single readings can be large; an effect the other way counts as inactive or inconclusive.

Test [1] in a line: qHTS assay to identify aromatase inhibitors - cell viability counter screen (AID 743084).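 Note: cells stimulated with testosterone during compound exposure; nearly all actives have a fitted effect of over 55% in size.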
Test [2] concerns the target Aryl hydrocarbon receptor (Homo sapiens) (UniProt P35869). The test can be described thus: qHTS assay to identify small molecule that activate the aryl hydrocarbon receptor (AhR) signaling pathway (AID 743085).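 For activation: HG2L7.5c1 human HepG2 liver cells with stably integrated DRE-driven firefly reporter; series mostly up to about 70 µM.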 Note: nearly all actives have a fitted effect of over 15% in size. Note: potency is the fitted concentration of half-maximal effect. The essentials: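 Stably transfected human liver carcinoma cells (HG2L7.5c1; 20 DRE-firefly luciferase) were incubated 5 h, dosed, and kept 24 h at 37C. Agonism was scored from increased luciferase luminescence.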

Test [3] is described as follows: qHTS assay to identify small molecule that activate the aryl hydrocarbon receptor (AhR) signaling pathway - cell viability counter screen (AID 743086).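 Note: HepG2 liver cells carrying the AhR DRE luciferase reporter; series mostly up to about 70 µM; nearly all actives have a fitted effect of over 45% in size.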 The essentials: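 HepG2-AhR-luc (HG2L7.5c1) cells, 4000/well, treated 24 h at 37 C with compound; viability measured as CellTiter-Fluor fluorescence after 30 min in the same wells as the luciferase read.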
Test [4] addresses Peroxisome proliferator-activated receptor gamma (Homo sapiens) (UniProt P37231). The test can be described thus: qHTS assay to identify small molecule agonists of the peroxisome proliferator-activated receptor gamma (PPARg) signaling pathway (AID 743094; active = well fitted activation curve with a large enough effect in the signal ratio in the repeat runs, not every such curve was filed as active; the % refers to the signal ratio). The essentials:
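GeneBLAzer PPARg UAS-bla HEK293H cells carrying a stably integrated beta-lactamase reporter were pre-incubated 5 h at 37C, then exposed to compounds in DMSO for 17 h at 37C; LiveBLAzer B/G FRET substrate was added for 1 h at room temperature and fluorescence read.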

Test [5] shares this target. The test can be described thus: qHTS assay to identify small molecule antagonists of the peroxisome proliferator-activated receptor gamma (PPARg) signaling pathway (AID 743191; calls by dose curve; note: series mostly up to about 63 µM; nearly all actives have a fitted effect of over 30% in size). The essentials: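 GeneBLAzer PPARg UAS-bla HEK293H cells, 5 h post-plating, exposed to compounds 17 h at 37C. LiveBLAzer B/G FRET substrate added for 1 h at room temperature; beta-lactamase reporter read by fluorescence intensity.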

Test [6] can be described thus: qHTS assay to identify small molecule antagonists of the peroxisome proliferator-activated receptor gamma (PPARg) signaling pathway - cell viability counter screen (AID 743194). Note: nearly all actives have a fitted effect of over 55% in size. The essentials: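 Cytotoxicity counter screen in PPARg-bla HEK293H cells, same wells as reporter assay. Compounds plus 50 nM rosiglitazone (final) for 17 h at 37 C, then viability read by CellTiter-Glo luminescence.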

Test [7] is described as follows: qHTS assay for small molecule agonists of the antioxidant response element (ARE) signaling pathway (AID 743202; active = well fitted activation curve with a large enough effect in the signal ratio in the repeat runs, not every such curve was filed as active; the % refers to the signal ratio). The essentials: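 Agonist mode reporter screen: HepG2 cells with ARE-controlled beta-lactamase are incubated with test compounds for 16 h at 37 C, and beta-lactamase activity is measured as fluorescence of cleaved B/G FRET substrate.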
A short description of test [8]: qHTS assay for small molecule agonists of the antioxidant response element (ARE) signaling pathway - cell viability counter screen (AID 743203; calls by dose curve; note: nearly all actives have a fitted effect of over 55% in size). The essentials:
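CellSensor ARE-bla HepG2 cells, 2,000 per well, rested 5 hrs at 37C/5% CO2, then exposed to compound in DMSO for 16 hrs; viability read as CellTiter-Glo luminescence after 30 min at room temperature, in the reporter wells.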

Test [9] is described as follows: qHTS assay for small molecule activators of the heat shock response signaling pathway - cell viability counter screen (AID 743209). Note: nearly all actives have a fitted effect of over 50% in size. The essentials: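 CellSensor HSE-bla HeLa cells, plated overnight at 37 C/5% CO2, were exposed to compounds in DMSO for 5 h at 37 C. Viability was then read in the same wells by CellTiter-Glo luminescence after 30 min at room temperature.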

Test [10] in a line: qHTS assay to identify small molecule agonists of the peroxisome proliferator-activated receptor delta (PPARd) signaling pathway - cell viability counter screen (AID 743211). Note: nearly all actives have a fitted effect of over 55% in size. The essentials: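 In the same wells used for beta-lactamase reporter measurement, cytotoxicity is scored by CellTiter-Glo. HEK293H PPARd-bla cells receive compound for 17 h at 37C following a 5 h settling period.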

Test [11] is described as follows: qHTS assay to identify small molecule antagonists of the peroxisome proliferator-activated receptor delta (PPARd) signaling pathway - cell viability counter screen (AID 743213). Note: nearly all actives have a fitted effect of over 50% in size. The essentials: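 Cytotoxicity counter screen: CellTiter-Glo luminescence read 30 min after addition, in the same wells as the reporter assay. There, PPARd UAS-bla HEK293H cells (3000/well) were treated 17 h at 37 C with compound and 300 nM L165041.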

The target in test [12] is Peroxisome proliferator-activated receptor delta (Homo sapiens) (UniProt Q03181). The test can be described thus: qHTS assay to identify small molecule antagonists of the peroxisome proliferator-activated receptor delta (PPARd) signaling pathway (AID 743215; active = well fitted inhibition curve with a large enough effect in the signal ratio in the repeat runs, not every such curve was filed as active; the % refers to the signal ratio;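 note: cells stimulated with agonist L165041 at 300 nM final during compound exposure; series mostly up to about 62 µM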). The essentials: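 PPARd UAS-bla HEK293H cells were pre-incubated 5 h at 37 C, then given test compounds in DMSO plus agonist L165041 (300 nM final). After 17 h at 37 C, beta-lactamase FRET substrate was added; fluorescence read after 2 h at room temperature.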

Test [13] has as its target Bile acid receptor (Homo sapiens) (UniProt Q96RI1). The test can be described thus: qHTS assay to identify small molecule antagonists of the farnesoid-X-receptor (FXR) signaling pathway (AID 743217; active = well fitted inhibition curve with a large enough effect in the signal ratio in the repeat runs, not every such curve was filed as active; the % refers to the signal ratio). The essentials:
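FXR-UAS-bla HEK 293T cells pre-incubated 5 h at 37 °C, then exposed to compounds with chenodeoxycholic acid (50 uM final) for 16 h at 37 °C. Beta-lactamase reporter read by LiveBLAzer B/G FRET substrate fluorescence after 2 h at room temperature.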

A short description of test [14]: qHTS assay to identify small molecule agonists of the farnesoid-X-receptor (FXR) signaling pathway - cell viability counter screen (AID 743218). Note: nearly all actives have a fitted effect of over 45% in size. The essentials: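 FXR-UAS-bla HEK 293T cells, plated 5 h at 37 C, were exposed to compounds for 16 h at 37 C. CellTiter-Glo was then added to the same wells as the bla readout; luminescence read after 30 min at room temperature.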

The target in test [15] is Bile acid receptor (Homo sapiens) (UniProt Q96RI1). The test can be described thus: qHTS assay to identify small molecule agonists of the farnesoid-X-receptor (FXR) signaling pathway (AID 743220; active = well fitted activation curve with a large enough effect in the signal ratio in the repeat runs, not every such curve was filed as active; the % refers to the signal ratio). The essentials: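 Beta-lactamase reporter under UAS control in GeneBLAzer FXR HEK 293T cells (5000/well) measured with LiveBLAzer FRET substrate after 2 h at room temperature. Compound exposure lasted 16 h at 37C.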

Test [16] can be described thus: qHTS assay to identify small molecule antagonists of the farnesoid-X-receptor (FXR) signaling pathway - cell viability counter screen (AID 743221; active = well fitted cell-killing curve with a large enough effect in the repeat runs, not every such curve was filed as active; note: nearly all actives have a fitted effect of over 50% in size). The essentials: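 Here viability was scored by luminescence after CellTiter-Glo addition to wells already read for beta-lactamase. Prior treatment: compound plus CDCA (50 uM final), 16 h, 37 C, HEK 293T FXR-bla cells.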

Test [17] has as its target Vitamin D3 receptor (Homo sapiens) (UniProt P11473). The test can be described thus: qHTS assay to identify small molecule agonists of the vitamin D receptor (VDR) signaling pathway (AID 743222; calls by dose curve). The essentials:
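VDR-bla cells were plated 4 h at 37C/5% CO2, then exposed to compounds in DMSO for 16 h. After LiveBLAzer B/G FRET substrate addition and 2 h at room temperature, beta-lactamase reporter fluorescence was read.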

For test [18] the target is unchanged. The test can be described thus: qHTS assay to identify small molecule antagonists of the vitamin D receptor (VDR) signaling pathway (AID 743223; active = well fitted inhibition curve with a large enough effect in the signal ratio in the repeat runs, not every such curve was filed as active; the % refers to the signal ratio). The essentials: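 Inhibition of agonist-driven VDR signalling is scored in VDR-bla cells: 3 nM final 1alpha,25-dihydroxyvitamin D3 plus compound, 16 h at 37C, then beta-lactamase detection by FRET substrate fluorescence after 2 h.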

Test [19] in a line: qHTS assay for small molecule activators of the heat shock response signaling pathway (AID 743210; active = well fitted activation curve with a large enough effect in the signal ratio in the repeat runs, with a control signal flat, not every such curve was filed as active; the % refers to the signal ratio;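 note: HeLa cells with beta-lactamase reporter driven by heat shock elements; series mostly up to about 63 µM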). The essentials:
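Quantitative high-throughput format using an engineered HeLa line in which heat shock response elements drive beta-lactamase; after 5 h with compound, cells received a B/G FRET substrate and fluorescence was read.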

In test [20] the target is Peroxisome proliferator-activated receptor delta (Homo sapiens) (UniProt Q03181). The test can be described thus: qHTS assay to identify small molecule agonists of the peroxisome proliferator-activated receptor delta (PPARd) signaling pathway (AID 743212; calls by dose curve). The essentials:
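Quantitative high-throughput agonist screen in a HEK293H beta-lactamase reporter line under UAS control. Compounds in DMSO, at 37 C. Fluorescence read after 2 h with FRET substrate at room temperature.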

Chain of Vitamin D3 receptor (Homo sapiens) (P11473 whole entry, looked up): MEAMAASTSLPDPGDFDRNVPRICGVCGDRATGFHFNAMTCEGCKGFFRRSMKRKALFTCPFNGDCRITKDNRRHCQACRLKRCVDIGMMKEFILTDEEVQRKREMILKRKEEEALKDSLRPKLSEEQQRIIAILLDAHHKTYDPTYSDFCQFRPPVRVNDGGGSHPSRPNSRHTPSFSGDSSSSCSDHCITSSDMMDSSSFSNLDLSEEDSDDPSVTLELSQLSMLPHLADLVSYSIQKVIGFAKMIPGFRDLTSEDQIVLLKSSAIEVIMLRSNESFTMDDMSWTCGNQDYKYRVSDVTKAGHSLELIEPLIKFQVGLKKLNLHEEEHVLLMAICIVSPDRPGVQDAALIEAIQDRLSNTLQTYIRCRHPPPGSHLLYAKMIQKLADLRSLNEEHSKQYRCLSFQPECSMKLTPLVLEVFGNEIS
Chain of Bile acid receptor (Homo sapiens) (Q96RI1 whole entry, looked up): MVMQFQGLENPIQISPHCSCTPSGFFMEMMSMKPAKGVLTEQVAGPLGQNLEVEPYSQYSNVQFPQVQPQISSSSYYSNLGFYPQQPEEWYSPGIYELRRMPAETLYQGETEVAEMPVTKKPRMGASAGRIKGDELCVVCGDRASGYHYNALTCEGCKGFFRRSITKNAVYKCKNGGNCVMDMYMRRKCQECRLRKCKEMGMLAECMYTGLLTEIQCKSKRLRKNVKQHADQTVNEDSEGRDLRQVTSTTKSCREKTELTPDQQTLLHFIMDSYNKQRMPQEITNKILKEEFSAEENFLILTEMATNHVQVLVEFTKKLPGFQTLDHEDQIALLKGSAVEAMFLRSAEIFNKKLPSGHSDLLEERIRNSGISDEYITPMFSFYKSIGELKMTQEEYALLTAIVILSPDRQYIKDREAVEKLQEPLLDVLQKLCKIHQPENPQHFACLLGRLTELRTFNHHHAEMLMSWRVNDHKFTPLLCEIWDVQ
Chain of Aryl hydrocarbon receptor (Homo sapiens) (P35869 whole entry, looked up): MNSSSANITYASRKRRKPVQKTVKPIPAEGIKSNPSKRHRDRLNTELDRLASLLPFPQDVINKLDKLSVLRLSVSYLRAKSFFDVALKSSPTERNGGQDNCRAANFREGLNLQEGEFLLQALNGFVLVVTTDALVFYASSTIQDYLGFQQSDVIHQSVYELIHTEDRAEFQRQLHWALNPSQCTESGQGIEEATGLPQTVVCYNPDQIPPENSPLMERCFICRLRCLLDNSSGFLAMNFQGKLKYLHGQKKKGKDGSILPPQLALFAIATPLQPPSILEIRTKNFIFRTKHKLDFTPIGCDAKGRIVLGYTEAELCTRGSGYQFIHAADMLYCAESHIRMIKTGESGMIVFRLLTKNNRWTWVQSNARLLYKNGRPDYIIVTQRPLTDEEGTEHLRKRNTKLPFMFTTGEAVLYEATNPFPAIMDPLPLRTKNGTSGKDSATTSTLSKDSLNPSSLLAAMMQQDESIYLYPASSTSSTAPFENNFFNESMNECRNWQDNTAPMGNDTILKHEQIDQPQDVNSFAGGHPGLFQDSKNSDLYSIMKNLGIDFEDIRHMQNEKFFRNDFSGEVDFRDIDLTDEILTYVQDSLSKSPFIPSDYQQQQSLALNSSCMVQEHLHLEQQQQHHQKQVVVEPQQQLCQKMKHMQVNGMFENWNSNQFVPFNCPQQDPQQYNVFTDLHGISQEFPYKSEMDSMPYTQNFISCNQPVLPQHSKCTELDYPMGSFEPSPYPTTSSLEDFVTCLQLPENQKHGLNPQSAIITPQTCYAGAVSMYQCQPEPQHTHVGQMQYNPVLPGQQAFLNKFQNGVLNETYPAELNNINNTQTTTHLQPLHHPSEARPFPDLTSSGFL
Chain of Peroxisome proliferator-activated receptor gamma (Homo sapiens) (P37231 whole entry, looked up): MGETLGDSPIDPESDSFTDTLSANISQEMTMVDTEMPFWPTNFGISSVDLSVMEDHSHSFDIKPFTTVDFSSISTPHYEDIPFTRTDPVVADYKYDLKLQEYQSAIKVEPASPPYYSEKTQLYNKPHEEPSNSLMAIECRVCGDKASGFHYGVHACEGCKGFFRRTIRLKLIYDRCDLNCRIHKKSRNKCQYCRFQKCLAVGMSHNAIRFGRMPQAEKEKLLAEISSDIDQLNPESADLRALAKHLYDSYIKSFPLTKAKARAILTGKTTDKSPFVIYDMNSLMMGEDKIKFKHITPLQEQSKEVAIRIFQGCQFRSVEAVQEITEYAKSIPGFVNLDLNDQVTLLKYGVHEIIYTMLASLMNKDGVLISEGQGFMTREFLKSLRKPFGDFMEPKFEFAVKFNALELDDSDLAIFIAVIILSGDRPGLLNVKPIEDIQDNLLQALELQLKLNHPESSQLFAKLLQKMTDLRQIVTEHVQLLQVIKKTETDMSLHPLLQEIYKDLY
Chain of Peroxisome proliferator-activated receptor delta (Homo sapiens) (Q03181 whole entry, looked up): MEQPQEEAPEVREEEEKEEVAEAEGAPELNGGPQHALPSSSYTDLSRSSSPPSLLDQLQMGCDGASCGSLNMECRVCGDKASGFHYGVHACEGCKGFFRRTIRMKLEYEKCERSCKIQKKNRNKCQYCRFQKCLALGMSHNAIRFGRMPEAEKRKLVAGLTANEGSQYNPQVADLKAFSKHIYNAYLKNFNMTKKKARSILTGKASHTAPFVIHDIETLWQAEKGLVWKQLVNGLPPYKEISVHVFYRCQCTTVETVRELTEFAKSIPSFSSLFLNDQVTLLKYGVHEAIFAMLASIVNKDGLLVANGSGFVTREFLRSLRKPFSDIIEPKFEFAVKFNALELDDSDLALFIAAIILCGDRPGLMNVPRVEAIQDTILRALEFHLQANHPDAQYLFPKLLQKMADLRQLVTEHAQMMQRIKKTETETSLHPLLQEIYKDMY

For `CCCC(=O)C(C)=O`, the Potency entry in test [1], in test [2], in test [3], in [5], in test [7] and in test [13] was “inactive” throughout. Further, the Potency result in [14] and in test [15] was “inactive” in each case. Besides, the result in test [4], in test [6], in [8], in test [9], in test [10] and in [11] was inactive. For the same molecule, the outcome in [12] and in [16] was inactive.

With `Cc1ccc(C=O)cc1C`, the Potency entry in test [1], in [2], in test [3], in [5], in test [7] and in test [13] was “inactive” throughout. Moreover, the Potency entry in test [14] and in [15] was “inactive” each time. Moreover, the result in test [4], in test [6], in test [8], in [9], in test [10] and in test [11] was inactive. Also, the molecule was classed as inactive in test [16], in test [17] and in test [18].

For `C=C(C)C1CCC(C)(O)CC1` (stereo unspecified), the Potency result in test [1], in test [2], in test [3], in [5], in test [7] and in [14] was “inactive” each time. Besides, the result in test [4], in test [6], in test [8], in test [9], in test [19] and in test [10] was inactive. The molecule was called inactive in [11], in test [12], in test [16], in [17] and in [18].

On to `CC(=O)CCCCn1c(=O)c2c(ncn2C)n(C)c1=O`, for which the Potency result in test [1], in test [2], in [3], in test [5], in test [7] and in [14] was “inactive” in each case. For the same molecule, the outcome in test [4], in [6], in test [8], in test [9], in test [19] and in [10] was inactive. In addition, the molecule was classed as inactive in test [20], in test [12] and in test [16].

Turning to `CN(C)CCOCCO`, the Potency result in test [1], in [2], in [3], in [5], in test [7] and in [13] was “inactive” throughout. Further, the Potency entry in test [14] and in test [15] was “inactive” throughout. Further, the molecule was called inactive in test [4], in [6], in test [8], in test [9], in test [19] and in [10]. Further, the outcome in test [20], in [11], in test [12] and in test [16] was inactive.

In the case of `NNc1nnc(NN)c2ccccc12`, the Potency result in [1], in [3], in test [5], in test [7], in test [13] and in [15] was “inactive” throughout. Also, the Potency in test [2] is 29.8 µM (active). The call in [4], in test [6], in test [8], in test [9], in test [19] and in test [10] was inactive. In addition, the call in [20], in test [11], in test [12], in test [16] and in test [18] was inactive.

Consider `COc1nccnc1NS(=O)(=O)c1ccc(N)cc1`, for which the Potency entry in test [1], in test [2], in test [3], in test [5], in test [7] and in [13] was “inactive” each time. Besides, in test [15], the Potency result was “inactive”. Further, the call in test [4], in [6], in test [8], in test [9], in test [10] and in test [20] was inactive. Besides, the call in test [11], in test [12], in test [16], in test [17] and in test [18] was inactive.

Regarding `Cc1ccccc1OCC(O)CO` (stereo unspecified), the Potency entry in test [1], in test [2], in test [3], in test [5], in test [7] and in [14] was “inactive” each time. For the same molecule, the molecule was classed as inactive in test [4], in test [6], in test [8], in [9], in test [19] and in test [10]. Further, the call in test [20], in test [11], in [12], in [16] and in [18] was inactive.
